In the library only some 7.4% were active in any assay of this set; here they are far more common.
Rab9 promoter act: qHTS Assay for Rab9 Promoter Activators. Huh7 Rab9 promoter-luciferase reporter, luminescence, 24 h. Potency, µM (doses to about 9.22 µM), without a hit: at the highest dose activation, negative = inhibition, hits mostly activators. 320,000 compounds, 2.8% hits. AID 485297, 2010; also: % of control where 0% means no effect; nearly all actives have a fitted effect of over 60% in size
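Steps: seed 1500 Huh7 Rab9-luc cells per well, rest 2 h at 37 °C; add compound in DMSO; incubate 24 h; add luciferase reagent, 10 min ambient; read luminescence.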
SMN2 splice up: qHTS Assay for Enhancers of SMN2 Splice Variant Expression. HEK293 SMN2-luciferase splicing reporter, luminescence, 30-36 h. Potency, µM (titrated, usually from 46.1 µM), for the others: at the top dose activity change, positive = activation, most hits filed as activators. 210,000 compounds, 2.8% hits; also: % of control where 0% means no effect; nearly all actives have a fitted effect of over 55% in size
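HEK293 cells carry an SMN2 minigene-luciferase reporter in which exon 7 inclusion puts luciferase in frame. Cells were seeded at 2000 cells/well, attached for 10-12 hours, then exposed to compounds for 30-36 hours at 37C before ONE-Glo luminescence.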
FLuc modulator: qHTS profiling assay for firefly luciferase inhibitor/activator using purifed enzyme and Km concentrations of substrates (counterscreen for miR-21 project). Luciferin 4-monooxygenase (Photinus pyralis), P08659. purified FLuc, Km substrates, luminescence inhibition. Potency, µM (series often up to 57.5 µM), without a hit: top-dose activity change, negative = inhibition, most hits filed as inhibitors. 360,000 compounds, 6.9% hits;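 also: plate controls were vehicle for no effect and reference inhibitor for full effect; nearly all actives have a fitted effect of over 55% in size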
Target sequence (P08659 whole entry, looked up): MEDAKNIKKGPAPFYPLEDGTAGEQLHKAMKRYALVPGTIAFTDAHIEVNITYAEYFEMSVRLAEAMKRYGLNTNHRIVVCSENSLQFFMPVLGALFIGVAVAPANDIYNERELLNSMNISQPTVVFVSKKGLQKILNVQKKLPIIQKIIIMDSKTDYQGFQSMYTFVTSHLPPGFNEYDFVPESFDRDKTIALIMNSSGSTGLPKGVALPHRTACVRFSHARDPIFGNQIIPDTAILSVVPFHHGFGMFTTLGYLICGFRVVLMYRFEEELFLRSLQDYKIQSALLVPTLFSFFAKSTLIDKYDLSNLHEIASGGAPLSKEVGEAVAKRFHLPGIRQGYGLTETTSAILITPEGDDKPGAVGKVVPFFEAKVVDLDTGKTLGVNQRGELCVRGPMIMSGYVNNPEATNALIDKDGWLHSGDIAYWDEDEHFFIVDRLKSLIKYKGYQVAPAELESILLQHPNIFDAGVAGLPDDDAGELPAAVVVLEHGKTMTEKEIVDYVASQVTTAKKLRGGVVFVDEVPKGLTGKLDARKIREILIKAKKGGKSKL
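Biochemical qHTS of compounds, final roughly 60 µM downward over six points, against 10 nM purified firefly luciferase using Km concentrations of substrates (10 uM D-luciferin, 10 uM ATP) in Tris acetate pH 7.5 buffer; luminescence output.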
NPC1 prom act: qHTS Assay for NPC1 Promoter Activators; 320,000 compounds, 2.4% hits; Huh7 NPC1 promoter luciferase reporter, 24 h; Potency, µM (series often up to 9.22 µM), for inactives: at the highest dose activation, usual class: activators; also: % of control where 0% means no effect; nearly all actives have a fitted effect of over 60% in size
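Stably transfected Huh7 (NPC1 promoter→luciferase), 1500 cells/well in Opti-MEM + 10% FBS, 2 h settle, then compound 24 h at 37 °C. Luminescence after 10 min with Amplite reagent.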
ELG1 genotoxic: qHTS screen for small molecules that induce genotoxicity in human embryonic kidney (HEK293T) cells expressing luciferase-tagged ELG1; HEK293T ELG1-luciferase reporter, luminescence, 16 h; Potency, µM (series often up to 46 µM), for inactives: top-dose activity change, positive = activation, usual class: activators; 330,000 compounds, 1.3% hits; AID 504466, 2011; also: % of control where 0% means no effect; nearly all actives have a fitted effect of over 60% in size
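ELG1-luciferase HEK293T cells, 2,000/well; compound pinned in; 16 hr, 37 °C, 5% CO2; ONE-Glo, 30 min RT; luminescence on CCD imager.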
Starred values were filed as active, the others as inactive; [ ] = another dose, or the depositor's remark. Calls follow the shape of the dose curve; as a rule, active = well fitted curve in the direction sought with a large enough effect; inconclusive = small, poorly fitted or top-dose-only effect, or another doubt; inactive = no such curve, though single readings can be large; an effect the other way counts as inactive or inconclusive. Potency is read from the fitted curve at half-maximal effect.

`NC(=O)CS(=O)C[C@H](N)C(=O)O` (some centres undefined) gave SMN2 splice up 3%[9.22 µM].
Screening CNC(=O)c1cc2cc(OC)ccc2oc1=O returned Rab9 promoter act 16%, SMN2 splice up -8%, FLuc modulator -7%, NPC1 prom act -1% and ELG1 genotoxic 3%.
Screening O=C(COc1ccc(F)cc1)Nc1nccs1 returned Rab9 promoter act 1µM*, SMN2 splice up 11µM*, FLuc modulator 7.6µM*, NPC1 prom act 2µM* and ELG1 genotoxic inconclusive.
Screening CC(=O)c1ccc(N2CCN(C(=O)c3cc(-c4cccnc4)nc4ccc(Br)cc34)CC2)cc1 returned Rab9 promoter act 0%, SMN2 splice up -19%, FLuc modulator 11µM*, NPC1 prom act 2% and ELG1 genotoxic -9%.
`C=CCNC(=O)c1ccc(-c2nc(-c3ccc(Cl)cc3Cl)cs2)cc1` gave Rab9 promoter act 8%, SMN2 splice up 4.5µM*, FLuc modulator -5%, NPC1 prom act 5% and ELG1 genotoxic 2%.
`COC(=O)CSCc1nc(-c2ccc(C(=O)OC)cc2)oc1C` gave FLuc modulator -22%.
Screening COc1ccc(C(CC(=O)c2ccccc2)S(=O)(=O)c2ccc(C)cc2)cc1 (centres undefined) returned Rab9 promoter act 4µM*, SMN2 splice up inconclusive, FLuc modulator 0.76µM*, NPC1 prom act 2.2µM* and ELG1 genotoxic inconclusive.
`CN1CCN(C(=O)CCN2C(=O)c3ccccc3C2=O)CC1` gave Rab9 promoter act -3%, FLuc modulator -2%, NPC1 prom act -1% and ELG1 genotoxic 1%.
COc1cc(C(=O)Nc2sc3c(c2C(=O)O)CCC3)cc(OC)c1OC was read as Rab9 promoter act -7%, FLuc modulator -18%, NPC1 prom act -7% and ELG1 genotoxic -12%.
CC(=O)Nc1cccc(NC(=O)CN2C(=O)CCSc3ccccc32)c1 was read as SMN2 splice up 13% and FLuc modulator -8%.
Screening O=C(CC1CS(=O)(=O)CC1CC(=O)Nc1ccc2c(c1)OCCO2)Nc1ccc2c(c1)OCCO2 (centres undefined) returned Rab9 promoter act 7%, FLuc modulator 17µM*, NPC1 prom act 12% and ELG1 genotoxic inconclusive.
Screening CCOC(=O)c1cccc(NC(=O)CCc2c(C)nn(-c3ccc(N4CCCCC4)nn3)c2C)c1 returned FLuc modulator 11µM*.
For Cc1c(NC(=O)c2cc(S(=O)(=O)N3CCCCC3)ccc2Cl)c(=O)n(-c2ccccc2)n1C the results were ELG1 genotoxic 3%.
CC(Sc1nncn1C)C(=O)Nc1nnc(-c2ccccc2)s1 (centres undefined) was read as Rab9 promoter act inconclusive, SMN2 splice up 14µM*, FLuc modulator 15µM*, NPC1 prom act inconclusive and ELG1 genotoxic 16µM*.
For COc1ccc(NC(=O)Nc2nnc(-c3cccs3)s2)cc1 the results were Rab9 promoter act 4µM*, FLuc modulator inconclusive, NPC1 prom act 4.5µM* and ELG1 genotoxic 17%.
For O=C(CC1SC(=O)NC1=O)Oc1ccc(/C=N/NC(=O)c2ccccc2O)cc1 (centres undefined) the results were Rab9 promoter act 17%, FLuc modulator 17µM*, NPC1 prom act 3% and ELG1 genotoxic 9%.
For CCC(C(=O)N1CCCCCC1)n1nc(C)n2c(cc3occc32)c1=O (centres undefined) the results were Rab9 promoter act 0%, FLuc modulator -1%, NPC1 prom act -4% and ELG1 genotoxic -3%[9.26 µM].
Screening Cc1ccc2nc(NC(=O)c3ccc(Cl)s3)sc2c1 returned Rab9 promoter act 0.56µM*, SMN2 splice up 13µM*, FLuc modulator 1.7µM*, NPC1 prom act 1µM* and ELG1 genotoxic 4.6µM*.
Screening CCN(CC)S(=O)(=O)c1cccc(C(=O)N/N=C/c2ccccn2)c1 returned Rab9 promoter act 1%, SMN2 splice up 3%, FLuc modulator inconclusive, NPC1 prom act -4% and ELG1 genotoxic 0%.
For CCc1cc2c(=O)n(-c3ccccc3)cnc2s1 the results were Rab9 promoter act 6%, SMN2 splice up 7%, FLuc modulator -10%, NPC1 prom act -3% and ELG1 genotoxic 7%.
For COc1cccc(N/C(C)=C/C(=O)c2ccc(Br)cc2)c1 the results were Rab9 promoter act inconclusive, SMN2 splice up 18µM*, FLuc modulator 5.4µM*, NPC1 prom act inconclusive and ELG1 genotoxic inconclusive.
Screening COc1ccc(-c2c(C)nn(-c3ccccc3)c2N)cc1 returned Rab9 promoter act inconclusive, SMN2 splice up inconclusive, FLuc modulator 21µM*, NPC1 prom act inconclusive and ELG1 genotoxic inconclusive.
For CC1CN(C(=O)CCNC(=O)c2ccc(Br)cc2)CC(C)O1 (centres undefined) the results were Rab9 promoter act -5%, FLuc modulator 1%, NPC1 prom act -6% and ELG1 genotoxic 1%.
Screening Cc1ccc(NC(=O)NNS(=O)(=O)c2ccc(Br)cc2)cc1 returned Rab9 promoter act -1%, SMN2 splice up 11%, FLuc modulator -3%, NPC1 prom act -2% and ELG1 genotoxic 3%.
`Cc1ccccc1-c1nnc(SCC(=O)Nc2cccnc2Cl)o1` gave ELG1 genotoxic 2.1µM*.
Screening COc1ccc(-c2nnc(SCC(=O)Nc3cccc(C)c3)s2)cc1 returned FLuc modulator -7%.
For N/C(=N\OC(=O)c1cccs1)c1cccnc1 the results were Rab9 promoter act 0%, FLuc modulator 8.5µM*, NPC1 prom act 1% and ELG1 genotoxic inconclusive.
`COc1ccc(NS(=O)(=O)c2cccc(C(=O)Nc3ccccc3C(=O)O)c2)cc1` gave Rab9 promoter act 3%, FLuc modulator -14%, NPC1 prom act 1% and ELG1 genotoxic -4%.
Screening Cc1ccc(-c2ccc(SCC(=O)NC3CCCCC3)nn2)cc1 returned Rab9 promoter act 28%, FLuc modulator 2.7µM*, NPC1 prom act inconclusive and ELG1 genotoxic 10%.
For O=C(Nc1nc(=O)c2ccccc2s1)c1ccc(Cl)cc1 the results were Rab9 promoter act 2.5µM*, SMN2 splice up 13µM*, FLuc modulator 1.1µM*, NPC1 prom act 2.8µM* and ELG1 genotoxic 1.8µM*.
Screening C/C(N)=C(/C#N)C(=O)CSc1nc2ccccc2[nH]1 returned Rab9 promoter act inconclusive, SMN2 splice up inconclusive, FLuc modulator 21µM*, NPC1 prom act inconclusive and ELG1 genotoxic 21µM*.
`O=C(CN1C(=O)NC2(CCCCCC2)C1=O)c1ccc2c(c1)OCCO2` gave Rab9 promoter act 2.8µM*, SMN2 splice up 18µM*, FLuc modulator 9.5µM*, NPC1 prom act 2µM* and ELG1 genotoxic 4.1µM*.
For CC(=O)Nc1cccc(NC(=O)c2csc(C)c2)c1 the results were Rab9 promoter act -7%, FLuc modulator 0%, NPC1 prom act -8% and ELG1 genotoxic 2%.
